# From PubChem BioAssay AID493221 (Johns Hopkins Ion Channel Center, 2011)
# About 1,700 (71%) of roughly 2,400 compounds were called active.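 How the source made its calls: active means choline transporter activity left, mean of duplicates at 10 µM, below buffer-only control mean minus 3 SD; inactive means the rest.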 So high a share suggests a set chosen from earlier hits. A selection follows.
# Biological target: High affinity choline transporter 1 (Homo sapiens) (UniProt Q9GZV3)
# Test: CHT inhibitors, confirmation, cell-based, membrane potential dye, duplicate (AID 493221)
# Conditions: CHT-expressing cells, at 10 µM, LV-to-AA substituted CHT, HEK293 cells
# High affinity choline transporter 1 (Homo sapiens), sequence (Q9GZV3 whole entry, looked up): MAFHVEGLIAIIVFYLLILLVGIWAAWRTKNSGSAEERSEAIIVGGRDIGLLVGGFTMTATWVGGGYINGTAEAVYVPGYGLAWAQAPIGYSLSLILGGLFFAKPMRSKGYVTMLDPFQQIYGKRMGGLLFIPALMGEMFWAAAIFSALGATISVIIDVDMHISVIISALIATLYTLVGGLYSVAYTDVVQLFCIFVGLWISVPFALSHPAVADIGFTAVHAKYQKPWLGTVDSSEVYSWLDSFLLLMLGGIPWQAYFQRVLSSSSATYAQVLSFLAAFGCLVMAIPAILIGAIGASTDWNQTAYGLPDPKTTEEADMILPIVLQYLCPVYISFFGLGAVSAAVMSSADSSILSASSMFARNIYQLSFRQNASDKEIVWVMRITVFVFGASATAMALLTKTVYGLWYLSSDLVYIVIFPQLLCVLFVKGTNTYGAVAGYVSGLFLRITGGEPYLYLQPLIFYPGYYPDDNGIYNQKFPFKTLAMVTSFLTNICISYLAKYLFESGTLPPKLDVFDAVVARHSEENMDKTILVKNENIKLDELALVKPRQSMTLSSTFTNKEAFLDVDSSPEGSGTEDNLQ
row,Compound,CHT activity remaining % of control (hits give low values)
1,Cc1nn(CC(=O)NCC2CCCO2)c(=O)c2cc3ccccc3n12 (centres undefined),inactive
2,C/C(=N\NC(N)=S)c1cccnc1,inactive
3,CCOc1ccc(/C=C2\SC(=S)N(NC(=O)c3ccncc3)C2=O)cc1OC,69.4% (active)
4,CCC(C(=O)N1CCOCC1)n1c(C(=O)OC)cc2occc21 (centres undefined),55% (active)
5,Cc1cccc(-c2nc3ccc(C(=O)NCCN4CCN(C)CC4)cc3nc2-c2cccc(C)c2)c1,40% (active)
6,O=C(c1cccs1)C1C(c2ccc(Br)cc2)NC(=S)NC1(O)C(F)(F)F (centres undefined),54.2% (active)
7,N#Cc1ccc(C(=O)Nc2cccc3cccnc23)c(F)c1,inactive
8,COc1ccc2c(c1)OC(O)(C(F)(F)C(F)F)CC2=O (centres undefined),25.8% (active)
9,FC(F)(F)c1cccc(NC(=S)Nc2cccc(Cl)c2)c1,inactive
10,O=C(Cn1nc(C(F)(F)F)c2c1CCC2)NCc1ccc(F)cc1,63.8% (active)
11,Cc1[nH]c2ccccc2c1C(=O)CN1CCCC(C)C1 (centres undefined),60.9% (active)
12,CC1(C)SC2C(NC(=O)COc3ccccc3)C(=O)N2C1C(=O)O (centres undefined),inactive
13,CCc1ccc2c(c1)C1(NN=C(c3ccccc3)S1)C(=O)N2 (centres undefined),54.3% (active)
14,COc1ccc(/C=C2/SC(=O)N(CCCCCC(=O)Nc3ccccc3C(=O)O)C2=S)cc1,29.7% (active)
15,CCOC(=O)N1CCN(C(=O)c2ccc(CN(c3ccc(C)c(C)c3)S(C)(=O)=O)cc2)CC1,inactive
16,COc1ccc(C(=O)NC(Cc2ccc(OC(=O)c3ccc(OC)cc3)cc2)C(=O)O)cc1 (centres undefined),18.8% (active)
17,CCc1ccccc1N1CN(Cc2ccco2)CNC1=S,inactive
18,COc1ccc(OCC(=O)OCCN(C)C)cc1,11.5% (active)
19,COc1ccc(-n2nnnc2CNC(=O)c2ccc3ccccc3c2)cc1,56.6% (active)
20,Oc1c(Cl)cc(Cl)c(Cl)c1Cc1c(O)c(Cl)cc(Cl)c1Cl,10.1% (active)
21,O=C(C1CCN(S(=O)(=O)c2ccc(Br)s2)CC1)N1CCN(c2ccccc2)CC1,41.8% (active)
22,CCS(=O)(=O)C1=NSC2=NC(=O)/C(=C\c3ccc(OS(=O)(=O)c4ccccc4)cc3)C(=N)N21,53.4% (active)
23,CCN(Cc1ccccc1)S(=O)(=O)c1cc(C(=O)O)ccc1OC,58.7% (active)
24,CCOC(=O)C1(CCOC)CCN(Cc2ccc(C(=O)OC)cc2)CC1,71% (active)
25,CC(=O)OCCOCn1cnn2c(=O)c(Br)c(C)nc12,37.2% (active)

row,Compound,CHT activity remaining % of control (hits give low values)
1,CC1CN(S(=O)(=O)c2ccc(C(=O)NN3CCN(C)CC3)cc2)CC(C)O1 (centres undefined),inactive
2,Cc1ccc(S(=O)(=O)/N=C(/NC(=S)Nc2c(C)n(C)n(-c3ccccc3)c2=O)c2ccccc2)cc1,39.1% (active)
3,O=C1c2cccc3cccc(c23)C(=O)N1CCCCCc1n[nH]c(=S)o1,inactive
4,Cc1ccccc1-n1c(C)cc(/C=N/NC(=O)c2ccc(CN3CCOCC3)cc2)c1C,69.4% (active)
5,CCN(CC)CCC(c1ccc2c(c1)OCO2)c1c(OC)cc(OC)c2c(-c3ccccc3)cc(=O)oc12 (centres undefined),70.5% (active)
6,CC1CCCC(NC(=O)c2cccc(N3CCCC3=O)c2)C1C (centres undefined),45.1% (active)
7,Nc1cc(N2CCCCCC2)c2nonc2c1[N+](=O)[O-],68.5% (active)
8,Cc1cc(NS(=O)(=O)c2ccc(NC(=O)C(C)Oc3cccc(C)c3C)cc2)nc(C)n1 (centres undefined),13.3% (active)
9,COc1ccc(N2C(=O)CNC2=S)cc1,inactive
10,COc1ccc(C(=O)NC(=S)NNC(=O)CCc2ccccc2)cc1,66.3% (active)
11,O=S(=O)(Cc1cc(Cl)nc(-c2cccnc2)n1)c1ccccc1,60.6% (active)
12,CC(NC(=O)c1ccc(N2CCNCC2)c([N+](=O)[O-])c1)C12CC3CC(CC(C3)C1)C2 (centres undefined),52.3% (active)
13,CN(Cc1ccccc1)CC(O)COc1ccc(CNCc2cc3ccccc3s2)cc1 (centres undefined),53.6% (active)
14,Cc1cccnc1NC(=O)c1cccc(S(=O)(=O)N2CCN(c3ccc(F)cc3)CC2)c1,56.9% (active)
15,Cc1ccc(C(=O)NC2CCCC(C)C2C)cc1S(=O)(=O)N1CCCCC1 (centres undefined),43.5% (active)
16,COCCNc1nc(-n2nc(C)cc2C)nc2sc3c(c12)CCCC3,71.2% (active)
17,CCCCn1c(SCC(=O)NCC2CCCO2)nc2ccc(N3CCOCC3)cc2c1=O (centres undefined),inactive
18,Cc1cccc(C)c1NC(=O)c1ccc(CN2CCc3ccccc3C2)cc1,53.4% (active)
19,CN(CCC#N)c1ncnc2scc(-c3ccccc3)c12,50.5% (active)
20,CC(=O)N1CCN(S(=O)(=O)c2cccc(C(=O)NC3CCC(C)CC3)c2)CC1 (centres undefined),70.5% (active)
21,Cc1c(C(=O)OC(C)C)sc(NC(=O)c2cccnc2)c1C#N,61.9% (active)
22,O=C1/C(=C/c2ccc(F)cc2)SC(=S)N1NS(=O)(=O)c1ccccc1,71.2% (active)
23,O=C(Nc1ccn(Cc2ccccc2)n1)c1n[nH]c([N+](=O)[O-])c1Cl,48.6% (active)
24,Cn1c2ccccc2c(=O)c2c(O)cccc21,65.5% (active)
25,CC(=O)Nc1nc2c(s1)C(=O)NCC(C)(C)C2,inactive

row,Compound,CHT activity remaining % of control (hits give low values)
1,Cc1oc2c(F)c(F)c(F)c(F)c2c1S(=O)(=O)Nc1cccc(C(F)(F)F)c1,57.3% (active)
2,CC(C)(C)c1ccc(C(=O)CSc2ncn[nH]2)cc1,42.8% (active)
3,CC(C)n1c(=S)[nH]c2cc(C(F)(F)F)ccc21,59.3% (active)
4,C=CCn1c(SCc2ccc(C(=O)NCCO)cc2)nc2ccccc2c1=O,inactive
5,CC(=O)c1ccc(Oc2cc(C)nc(-n3nc(C)cc3C)n2)cc1,inactive
6,COC(=O)CN1C(C)=Nc2ccc(Br)cc2C1c1ccccc1 (centres undefined),inactive
7,Cc1ccc(C(=O)N/C(=C/C=C/c2ccccc2)C(=O)NCc2ccco2)cc1,47.3% (active)
8,Cc1oc2cc([N+](=O)[O-])c(O)c([N+](=O)[O-])c2c1C(=O)c1ccc(Br)cc1,inactive
9,O=C(O)c1ccc(/C=C2\SC(=S)N(NC(=O)c3ccc(Br)cc3)C2=O)cc1,41.7% (active)
10,CCc1cc2c(N3CCN(c4nnc(CC)s4)CC3)ncnc2s1,67.1% (active)
11,COc1ccc(C(CNC(=O)c2cccc(NS(=O)(=O)c3ccc(C)c(F)c3)c2)N2CCCC2)cc1 (centres undefined),38.4% (active)
12,O=C(c1c(F)cccc1Cl)N1CCN(S(=O)(=O)c2ccc3c(c2)OCCCO3)CC1,inactive
13,CNCC(O)c1ccc(O)c(O)c1 (centres undefined),33.7% (active)
14,O=C(O)c1ccc(N/N=C/c2cn(-c3ccccc3)nc2-c2cccs2)cc1,65.1% (active)
15,COC(=O)c1ccccc1NC(=O)Cn1nc(C(F)(F)F)c2c1CCC2,inactive
16,COc1ccc(Cn2c(=O)sc3ccccc32)cc1OC,63.4% (active)
17,O=C(O/N=C(/c1ccccc1)c1ccncc1)c1ccccc1[N+](=O)[O-],60.1% (active)
18,COc1cccc(-c2nn(-c3ccccc3)cc2/C=C(\C#N)C(=O)NCCCn2ccnc2)c1,28.8% (active)
19,Cc1cccc(N(C)C(=O)CN2C(=O)COc3ccc(S(=O)(=O)N4CCCCCC4)cc32)c1,56.8% (active)
20,CCOC(=O)N1CCN(C(=O)C2CCN(c3ncnc4c3sc3cccc(F)c34)CC2)CC1,68.8% (active)
21,O=C(O)CC1=C(Nc2ccccc2)C(=O)N(c2ccccc2)C1c1ccc(Cl)cc1 (centres undefined),26.7% (active)
22,CC1CCN(C(=O)CN(c2ccc(Oc3ccccc3)cc2)S(C)(=O)=O)CC1,inactive
23,CCN(CC(=O)NCc1ccc(Cl)cc1)C(=O)CSc1ccccc1,inactive
24,O=S(=O)(c1cccc(-c2nnc(SC(F)F)n2-c2ccccc2)c1)N1CCCCC1,inactive
25,CCCCCn1c(=O)[nH]c2cc(C(=O)NCCCN3CCCCC3C)ccc2c1=O (centres undefined),35.4% (active)

row,Compound,CHT activity remaining % of control (hits give low values)
1,C/C(=N/NC(=O)c1cc(Cl)ccc1O)C12CC3CC(CC(C3)C1)C2,46.3% (active)
2,C/C(=N\N=C(N)N)c1ccc(Cl)cc1,12.2% (active)
3,CCN(CC)Cc1c(C(=O)N/N=C/c2cccc(OCc3ccc(F)cc3)c2)nnn1-c1nonc1N,inactive
4,CCCn1c2ccccc2c2cnn(CC(=O)NCCCN3CCCCC3CC)c(=O)c21 (centres undefined),36.8% (active)
5,Cc1ccc(CS(=O)(=O)c2ncc(Cl)c(C(=O)Nc3nnc(C)s3)n2)cc1,25.2% (active)
6,COc1ccc(S(=O)(=O)N2CCN(C(=O)NC3CCCCC3)CC2)cc1,inactive
7,O=C(/C=C/c1cn(-c2ccccc2)nc1-c1ccc2c(c1)OCCO2)NCCCN1CCOCC1,26.1% (active)
8,O=C(OCC(=O)c1c[nH]c2ccccc12)c1cccc(O)c1,56% (active)
9,O=C(NCCCn1ccnc1)C(=O)c1cn(CC(=O)N2CCCCCC2)c2ccccc12,59.8% (active)
10,O=C(Nc1ccc(F)c(Cl)c1)C1CCN(S(=O)(=O)c2cccnc2)CC1,38.1% (active)
11,CC(C)(C)NC(=O)NC(=O)CN1CCC(Cc2ccccc2)CC1,43.5% (active)
12,O=C(Nc1ccccc1C(=O)NCCCn1ccnc1)c1ccc(Cl)cc1Cl,52.6% (active)
13,CC(Oc1ccc2ccccc2c1)C(=O)NNC(=S)NC(=O)c1ccco1 (centres undefined),67% (active)
14,O=C(CCCN1C(=O)CSc2ncccc21)N1CCN(c2cccc(C(F)(F)F)c2)CC1,42.1% (active)
15,O=C(Cn1ncc2c3ccccc3n(Cc3ccccc3)c2c1=O)NCCCN1CCOCC1,32.8% (active)
16,COc1ccc(C(=O)NNC(=S)NC(=O)c2ccccc2)cc1,59.6% (active)
17,Cc1ccc(NNC(=O)c2cccs2)cc1Cl,64.8% (active)
18,O=C(Nc1nonc1-c1ccc(Cl)cc1)c1ccco1,68.2% (active)
19,CCCCOc1ccc(Cl)cc1CSc1nncn1N,inactive
20,CC(C)(C)C(=O)/C(C#N)=C/c1ccc(O)cc1,68.6% (active)
21,O=c1c2ccccc2nnn1CSc1nc2sc3c(c2c(=O)n1CC1CCCO1)CCC3 (centres undefined),24% (active)
22,CCc1nc(C)cn1S(=O)(=O)c1cc([N+](=O)[O-])ccc1Cl,inactive
23,O=S(=O)(Nc1ccc(Cl)cn1)c1cnc(Cl)c(Br)c1,inactive
24,CCNC(=O)CC1C(=O)N(c2ccc(F)cc2)C(=O)N1CCc1sccc1C (centres undefined),inactive
